Measured values: PubChem BioAssay (Tox21)
Records with an inconclusive call do not appear. Where a call stands in place of a potency, no number is given. Values without a mark were called inactive. The source made the active and inactive calls. The call rests on the fitted dose curve; in most records, active means well fitted curve in the direction sought with a large enough effect in the repeat runs; inconclusive means weak or mixed curves; inactive means no such curve, though single readings can be large; an effect the other way counts as inactive or inconclusive.

How the values were obtained:
[1] = qHTS RealTime-Glo MT Cell Viability Assay in HEK293 cells - 16 hour (AID 1224872); conditions: RealTime-Glo luminescence; series mostly up to 76.8 µM; further: nearly all actives have a fitted effect of over 50% in size; further: potency means the concentration at half of the fitted maximal effect
Outline: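 Assay medium contained NanoLuc luciferase plus cell-permeant prosubstrate, added with HEK293 cells at 600 cells/well. After 5 h at 37 C/5% CO2 compounds were added; plates stayed at 37 C for 40 h with serial luminescence reads.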

[2] = qHTS RealTime-Glo MT Cell Viability Assay in HEK293 cells - 40 hour (AID 1224874); conditions: RealTime-Glo luminescence; max response: stronger effect = lower value; further: nearly all actives have a fitted effect of over 50% in size; further: potency means the concentration at half of the fitted maximal effect
Outline: (§1)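 qHTS format; HEK293 cells with NanoLuc/prosubstrate reagent, 37 C/5% CO2 for 5 h pre-dosing; compounds 23 nL in DMSO; luminescence at each time point reflects viable cells.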

[3] = A CellTox Green Cytotoxicity Assay to monitor cytotoxicity in HEK293 cells - 24 hour (AID 1224875); conditions: CellTox Green fluorescence; series mostly up to 76.8 µM; further: nearly all actives have a fitted effect of over 45% in size; further: potency means the concentration at half of the fitted maximal effect
Outline: (§2)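 Each value comes from one timepoint of a single continuous run in which HEK293 cells with CellTox Green were exposed to compound for up to 40 h at 37 C, dye fluorescence rising with cell death.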

[4] = A CellTox Green Cytotoxicity Assay to monitor cytotoxicity in HepG2 cells - 16 hour (AID 1224876); conditions: CellTox Green fluorescence; series mostly up to 76.8 µM; further: nearly all actives have a fitted effect of over 45% in size; further: potency means the concentration at half of the fitted maximal effect
Outline: (§3)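 Continuous culture of HepG2 cells with a membrane-impermeant DNA dye; rising fluorescence marks dead cells. Compound exposure lasted up to 40 h at 37 C, with reads every 8 h from 0 h.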

[5] = qHTS RealTime-Glo MT Cell Viability Assay in HepG2 cells - 32 hour (AID 1224877); conditions: RealTime-Glo luminescence; series mostly up to 76.8 µM; further: nearly all actives have a fitted effect of over 55% in size; further: potency means the concentration at half of the fitted maximal effect
Outline: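 qHTS, HepG2, 600 cells/well, RealTime-Glo (NanoLuc + prosubstrate) added with cells; 5 h preincubation; DMSO compound addition; 37 C; luminescence at 0/8/16/24/32/40 h.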

[6] = A CellTox Green Cytotoxicity Assay to monitor cytotoxicity in HepG2 cells - 24 hour (AID 1224878); conditions: CellTox Green fluorescence; series mostly up to 76.8 µM; further: nearly all actives have a fitted effect of over 45% in size; further: potency means the concentration at half of the fitted maximal effect
Outline: as §3

[7] = qHTS RealTime-Glo MT Cell Viability Assay in HEK293 cells - 0 hour (AID 1224880); conditions: RealTime-Glo luminescence; series mostly up to 76.8 µM; further: nearly all actives have a fitted effect of over 45% in size; further: potency means the concentration at half of the fitted maximal effect
Outline: as §1

[8] = A CellTox Green Cytotoxicity Assay to monitor cytotoxicity in HepG2 cells - 40 hour (AID 1224879); conditions: CellTox Green fluorescence; series mostly up to 76.8 µM; further: nearly all actives have a fitted effect of over 40% in size; further: potency means the concentration at half of the fitted maximal effect
Outline: as §3

[9] = A CellTox Green Cytotoxicity Assay to monitor cytotoxicity in HEK293 cells - 32 hour (AID 1224881); conditions: CellTox Green fluorescence; series mostly up to 76.8 µM; further: nearly all actives have a fitted effect of over 40% in size; further: potency means the concentration at half of the fitted maximal effect
Outline: as §2

[10] = qHTS RealTime-Glo MT Cell Viability Assay in HepG2 cells - 8 hour (AID 1224873); conditions: RealTime-Glo luminescence; series mostly up to 76.8 µM; further: nearly all actives have a fitted effect of over 55% in size
Outline: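 HepG2 cells (600/well) mixed with RealTime-Glo MT reagent, settled 5 h at 37 C/5% CO2 before compound addition. Nonlytic NanoLuc luminescence from viable-cell prosubstrate reduction read repeatedly during 40 h treatment at 37 C.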

Compound | Potency [1] | max response [2] | Potency [3] | Potency [4] | Potency [5] | Potency [6] | Potency [7] | Potency [2] | Potency [8] | Potency [9] | Potency [10]
C=CC(=O)OCC(O)COc1ccccc1 (stereo unspecified) | inactive | 8.54% | inactive | inactive | inactive | inactive | inactive |  |  |  | 
CCN(CC)CCOc1ccc(C(O)(Cc2ccc(Cl)cc2)c2ccc(C)cc2)cc1 (stereo unspecified) | 21.3 µM (active) |  | 23.9 µM (active) | 23.9 µM (active) | 19 µM (active) | 21.3 µM (active) | inactive | 10.7 µM (active) | 15.1 µM (active) | 23.9 µM (active) | 
CC1CNCC(C)O1 (stereo unspecified) | inactive | 11.7% | inactive | inactive | inactive | inactive | inactive |  | inactive | inactive | 
CCN(CC)CCNc1ccc(CO)c2sc3ccccc3c(=O)c12 | 16.9 µM (active) |  | inactive | 16.9 µM (active) |  | 16.9 µM (active) | inactive | 16.9 µM (active) | 13.4 µM (active) |  | 
CNCC[C@H](Oc1cccc2ccccc12)c1cccs1 | 23.9 µM (active) |  |  | 23.9 µM (active) | 21.3 µM (active) | 21.3 µM (active) |  | 23.9 µM (active) | 19 µM (active) |  | 
O=C1Nc2ccc(Cl)cc2[C@@](C#CC2CC2)(C(F)(F)F)O1 | 21.3 µM (active) |  |  |  |  |  | inactive | 23.9 µM (active) |  |  | 
C/C=C/C=N/NC(=O)c1ccncc1 | inactive | 11.4% |  | inactive | inactive | inactive | inactive |  | inactive |  | 
CN(C)CCCN1c2ccccc2Sc2ccc(C(F)(F)F)cc21 | 19 µM (active) |  |  | 23.9 µM (active) |  | 23.9 µM (active) |  | 23.9 µM (active) | 23.9 µM (active) | 23.9 µM (active) | 
CC(=O)OC(OC(C)=O)c1ccc([N+](=O)[O-])o1 | 44.4 µM (active) |  |  |  |  |  | inactive | 44.4 µM (active) | 49.8 µM (active) |  | 
CCCCCCCCCC(=O)N(C)C | inactive | -15.6% |  | inactive | inactive | inactive | inactive |  | inactive |  | 
Cc1cccc(C)c1NC(=O)CN1CCN(CCCC(c2ccc(F)cc2)c2ccc(F)cc2)CC1 | 10.7 µM (active) |  |  | 26.8 µM (active) | 23.9 µM (active) | 23.9 µM (active) | inactive | 10.7 µM (active) | 23.9 µM (active) |  | 
O=Nc1ccc(NO)cc1 | inactive |  | inactive |  | inactive | inactive | inactive |  | inactive | inactive | 
Cc1occc1SSc1ccoc1C | inactive | -28.3% |  |  | inactive |  | inactive |  | 54.9 µM (active) | 54.9 µM (active) | 
Brc1ccccn1 | inactive | -0.513% | inactive |  |  | inactive | inactive |  | inactive | inactive | 
Clc1ccc(C(c2ccccc2Cl)C(Cl)Cl)cc1 (stereo unspecified) |  | -26.4% | inactive | inactive | inactive | inactive | inactive |  | inactive |  | inactive
COc1ccccc1OCCNCC(O)COc1cccc2[nH]c3ccccc3c12 (stereo unspecified) | 16.9 µM (active) |  | inactive |  | 23.9 µM (active) | 26.8 µM (active) | inactive | 10.7 µM (active) | 23.9 µM (active) |  | 
c1cc(OCC2CO2)cc(OCC2CO2)c1 (stereo unspecified) |  |  | inactive | inactive |  |  | inactive | 12.2 µM (active) |  | inactive | inactive
Cc1ccc(CCn2c3c(c4cc(Cl)ccc42)CN(C)CC3)cn1 |  |  | inactive | inactive | inactive |  | 16.9 µM (active) | 21.3 µM (active) |  | inactive | inactive
CCC(C)(C)c1cc(O)c(C(C)(C)CC)cc1O | 21.9 µM (active) |  |  | inactive |  |  | inactive | 34.7 µM (active) | 49 µM (active) |  | 
CC(C(O)c1ccccc1)N(C)CCOC(c1ccccc1)c1ccccc1 (stereo unspecified) | 21.3 µM (active) |  |  | 23.9 µM (active) |  | 26.8 µM (active) | inactive | 23.9 µM (active) | 26.8 µM (active) | 26.8 µM (active) | 
C[n+]1c2cc(N)ccc2cc2ccc(N)cc21 (tested in a mixture with another compound) | 21.3 µM (active) |  | 23.9 µM (active) |  |  | 21.3 µM (active) | inactive | 4.77 µM (active) | 21.3 µM (active) | 23.9 µM (active) | 
Clc1ccc(C(Cn2ccnc2)OCc2c(Cl)cccc2Cl)c(Cl)c1 (stereo unspecified) |  |  | inactive |  | inactive |  |  | 16.9 µM (active) |  |  | inactive
C=CC(=O)OCCOCC(CC)(COCCOC(=O)C=C)COCCOC(=O)C=C | 18.1 µM (active) |  |  | inactive | 28.7 µM (active) |  | inactive | 14.4 µM (active) | 25.6 µM (active) |  | 
CCCCCCOc1ccc(O)cc1 | 0.0617 µM (active) |  |  |  |  |  | inactive | 0.0776 µM (active) |  | 19.5 µM (active) | 
CCOC(=O)C1=C(C)NC(C)=C(C(=O)OCC)C1c1ccccc1/C=C/C(=O)OC(C)(C)C | inactive |  | inactive | inactive |  | inactive | 3.79 µM (active) |  | inactive | inactive | 
Cc1ccc(-n2[nH]c(C)c(N=Nc3cccc(-c4cccc(C(=O)O)c4)c3O)c2=O)cc1C |  |  | inactive | inactive |  | inactive | inactive | 21.3 µM (active) | inactive | inactive | inactive
CC(C)(C)c1cc(/C=C2\SC(=N)NC2=O)cc(C(C)(C)C)c1O | 43.6 µM (active) |  |  | 43.6 µM (active) |  | 43.6 µM (active) | inactive | 49 µM (active) | 43.6 µM (active) |  | 
CCCOc1sc(C(=O)N2CCC(c3cc(CN)ccc3F)CC2)c(C)c1Br | 20 µM (active) |  | 22.5 µM (active) |  |  | 20 µM (active) |  | 31.8 µM (active) | 15.9 µM (active) | 31.8 µM (active) | 
C(=C/c1ccccc1)/c1ccccc1 | inactive | -13.3% |  |  | inactive | inactive | inactive |  | inactive |  | 
